Screening results from PubChem BioAssay.
Shown are actives, neighbours in structure and some others; about 1.5% of the full set was active somewhere.
USP1-UAF1 inh – USP1/UAF1 (human) deubiquitinase inhibition. AID 743255. Potency, µM (titrated, usually from 57.1 µM), actives largely listed as inhibitors. recombinant USP1/UAF1, Ub-Rhodamine cleavage fluorescence. 390,000 tested, 0.23% active. O94782; further: nearly all actives have a fitted effect of over 60% in size
Target sequence (O94782 whole entry, looked up): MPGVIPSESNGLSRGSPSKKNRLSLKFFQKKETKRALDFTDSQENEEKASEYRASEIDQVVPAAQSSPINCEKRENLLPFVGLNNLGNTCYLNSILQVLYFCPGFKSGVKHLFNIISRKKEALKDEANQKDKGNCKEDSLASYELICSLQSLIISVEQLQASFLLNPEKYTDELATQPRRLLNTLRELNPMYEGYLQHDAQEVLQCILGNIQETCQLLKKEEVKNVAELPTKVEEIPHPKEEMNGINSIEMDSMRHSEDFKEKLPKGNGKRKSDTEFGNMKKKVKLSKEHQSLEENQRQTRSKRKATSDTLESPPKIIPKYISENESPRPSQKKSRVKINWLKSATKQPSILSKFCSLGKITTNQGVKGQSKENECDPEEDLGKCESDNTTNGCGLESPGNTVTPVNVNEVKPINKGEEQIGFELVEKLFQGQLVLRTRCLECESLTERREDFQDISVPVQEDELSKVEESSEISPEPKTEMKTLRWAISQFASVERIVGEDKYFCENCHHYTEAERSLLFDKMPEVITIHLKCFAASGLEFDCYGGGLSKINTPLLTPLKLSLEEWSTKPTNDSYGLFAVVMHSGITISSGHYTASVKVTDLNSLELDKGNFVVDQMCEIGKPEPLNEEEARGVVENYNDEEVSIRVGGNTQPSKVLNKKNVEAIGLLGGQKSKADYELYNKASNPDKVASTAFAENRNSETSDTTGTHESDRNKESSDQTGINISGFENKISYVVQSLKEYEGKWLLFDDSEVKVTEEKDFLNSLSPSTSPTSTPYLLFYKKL
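USP1/UAF1 complex (1 nM) preincubated 15 min at room temperature with compound, then Ub-Rho substrate (150 nM final) added. Kinetic fluorescence at 480/540 nm over 6 reads at 60 s intervals; 50 mM HEPES pH 7.8, 0.5 mM EDTA, 0.1 mg/ml BSA, 1 mM TCEP, 0.01% Tween-20.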
TrxR1 inh – rat TrxR1 inhibition; O89049; recombinant rTrxR1, NADPH fluorescence consumption, selenite substrate; Potency, µM (doses to about 114 µM), usual class: inhibitors; 390,000 tested, 1% active; AID 588453; further: nearly all actives have a fitted effect of over 65% in size
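Rat TrxR1 (90 nM in the dispensed reagent) was pre-reduced with 400 uM NADPH for 5 min at room temperature, then incubated with compound for 15 min. After 400 uM selenite was added, NADPH fluorescence (Ex 340/Em 450 nm) was followed for 8 min.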
TrxR1 substrate – substrates of rat thioredoxin reductase 1; O89049; purified TrxR1 substrate turnover, NADPH consumption readout; Potency, µM (titrated, usually from 114 µM); 390,000 tested, 0.01% active; further: nearly all actives have a fitted effect of over 50% in size
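Rat TrxR1, dispensed at 90 nM, was prereduced with 400 uM NADPH (final) for 5 min at ~22 deg C, then incubated with compound 15 min before 400 uM selenite. A first-read NADPH fluorescence drop versus no-compound background flagged substrates.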
Coupling enz – inhibits coupling enzyme system, counter-screen for aldolase hits; coupling enzyme system counterscreen, AmpLite Red fluorescence; activity change, negative = inhibition, % at 58.2 µM, hits read low; 290,000 tested, 0.67% active; AID 2472; in the data active means activity change below about -30%
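Final compound at 57.5 uM, incubated 10 min at RT with coupling enzyme reagent (glyceraldehyde-3-phosphate), then 20 min with substrate and AmpLite Red detection. Fluorescence read at 525/598 nm; tests interference with the coupling assay, not aldolase inhibition.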
GALK inhibitor – galactokinase (human) inhibition; 270,000 tested, 0.007% active; Potency, µM (doses to about 57.5 µM), most hits filed as inhibitors; P51570; Purified GALK, Kinase-Glo residual ATP luminescence
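Galactose (100 uM) and ATP (35 uM) were turned over by 5 nM GALK for 1 h at RT. Kinase-Glo Plus then converted the remaining ATP into a luminescent signal.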
Hits are given with their value; ! = not active in a repeat; [ ] = another dose, or the depositor's remark. Unless noted, the call rests on the fitted dose curve; in most records, active means well fitted curve in the direction sought with a large enough effect; inconclusive means small, poorly fitted or top-dose-only effect, or another doubt; inactive means no such curve, though single readings can be large; an effect the other way counts as inactive or inconclusive.

Screening C=C1CCC(O)C/C1=C\C=C1/CCCC2(C)C1CCC2C(C)CCCC(C)C (stereo not given) returned Coupling enz inactive.
`O=C1C=CC2=C3c4cc(O)c(O)cc4CC3(O)COC2=C1O` (stereo not given) gave USP1-UAF1 inh inactive, TrxR1 inh 16µM, TrxR1 substrate inactive and Coupling enz -38!.
CCOCCCn1c(=O)c(NC(=O)c2ccc(OCC)cc2)c2n(c1=S)CCCCC2 was read as USP1-UAF1 inh inactive, TrxR1 inh inactive, TrxR1 substrate inactive, Coupling enz inactive and GALK inhibitor inactive.
For CC(=C\c1ccccc1)/C=C1/SC(=O)N(CCCC(=O)Nc2ccc(C(=O)O)cc2)C1=O the results were USP1-UAF1 inh inactive, TrxR1 inh inactive, TrxR1 substrate inactive, Coupling enz inactive and GALK inhibitor inactive.
O=S(=O)(c1ccc(Br)cc1Cl)N1CCN(CCO)CC1 was read as USP1-UAF1 inh inactive, TrxR1 inh inactive, TrxR1 substrate inactive, Coupling enz inactive and GALK inhibitor inactive.
For c1ccc(Oc2c3ccccc3nc3ccccc23)cc1 the results were USP1-UAF1 inh inactive, TrxR1 inh 8.9µM, TrxR1 substrate inactive, Coupling enz inactive and GALK inhibitor inactive.
CCOC(=O)/C(=N/Nc1ccccc1)N1CCCc2ccccc21 was read as USP1-UAF1 inh inactive, TrxR1 inh inactive, TrxR1 substrate inactive and Coupling enz inactive.
Screening Cc1ccc(-c2cc(C(=O)O)c3cc(Br)ccc3n2)o1 returned USP1-UAF1 inh inactive, TrxR1 inh inconclusive, TrxR1 substrate inactive, Coupling enz inactive and GALK inhibitor inactive.
Screening O=C(c1ccco1)N1N=C(c2ccc(Br)cc2)CC1c1ccco1 (stereo not given) returned USP1-UAF1 inh inactive, TrxR1 inh inactive and TrxR1 substrate inactive.
COc1ccc(N=N/C(=C\O)C(=O)c2cccs2)cc1 was read as USP1-UAF1 inh inactive, TrxR1 inh inactive, TrxR1 substrate inactive, Coupling enz inactive and GALK inhibitor inactive.
For COC(=O)C1(C(=O)OC)C[C@@H]2CON=C2[C@H]1c1ccccc1 the results were Coupling enz inactive.
COC(=O)N[C@@H](c1ccc(Br)cc1)C(C(=O)OC)C(=O)OC was read as Coupling enz inactive.
`Nc1ccc(-c2nc3c(Cl)c(N)ccc3[nH]2)cc1` gave USP1-UAF1 inh inactive, TrxR1 inh 79µM, TrxR1 substrate inactive, Coupling enz inactive and GALK inhibitor inactive.
For O=C(OCn1ncc(Cl)c(Cl)c1=O)c1ccc(C(F)(F)F)cc1 the results were USP1-UAF1 inh inconclusive, TrxR1 inh 17.8µM, TrxR1 substrate inactive, Coupling enz inactive and GALK inhibitor inactive.
Screening CCOC(=O)/C(C#N)=C1/C(=O)N(Cc2ccccc2)c2ccccc21 returned USP1-UAF1 inh inactive, TrxR1 inh inactive, TrxR1 substrate inactive, Coupling enz -37.8 and GALK inhibitor inactive.
`COC(=O)c1cnn(C(=O)c2ccccc2Br)c1N` gave USP1-UAF1 inh inactive, TrxR1 inh inactive, TrxR1 substrate inactive, Coupling enz -37.4 and GALK inhibitor inactive.
For C/C=C\C=C/C(=O)Nc1cccc(C2=NOC3(C2)C[C@@H](C(N)=O)N(C(=O)/C=C/C=C\C)C3)c1 (stereo not given in full) the results were USP1-UAF1 inh inconclusive, TrxR1 inh 7.1µM, TrxR1 substrate inactive, Coupling enz inactive and GALK inhibitor inactive.
`CC(C)(C)c1nc(S(=O)(=O)c2ccc(Cl)cc2)c(N2CCOCC2)o1` gave USP1-UAF1 inh inactive, TrxR1 inh inconclusive, TrxR1 substrate inactive, Coupling enz inactive and GALK inhibitor inactive.
c1ccc(-c2ccc(N3CCCC4(CCNCC4)C3)cc2)cc1 was read as Coupling enz inactive.
Screening CN(C)c1ccc(/C=C/C(=O)c2ccc(O)cc2)cc1 returned USP1-UAF1 inh 25.1µM, TrxR1 inh inactive and TrxR1 substrate inactive.
COc1ccc(S(=O)(=O)N2CCN(C(=O)/C=C/c3ccco3)CC2)cc1 was read as USP1-UAF1 inh inactive, TrxR1 inh 13µM and TrxR1 substrate inactive.
`CCOc1cc(NC2CS(=O)(=O)CC2O)c(OCC)cc1NC(=O)c1ccccc1` (stereo not given) gave USP1-UAF1 inh inactive, TrxR1 inh inactive, TrxR1 substrate inactive, Coupling enz -41.0 and GALK inhibitor inactive.
For Cc1cccc(-c2nc(CS(=O)CC(=O)NC3CCCC(C)C3C)c(C)o2)c1 (stereo not given) the results were USP1-UAF1 inh inactive, TrxR1 inh 16µM, TrxR1 substrate inactive and Coupling enz inactive.
COc1ccc(-c2nc3oc4cc(OC)ccc4c(=O)c3c(=O)n2Cc2ccco2)cc1 was read as USP1-UAF1 inh inactive, TrxR1 inh inconclusive, TrxR1 substrate inactive, Coupling enz inactive and GALK inhibitor inactive.
For Cc1ccc(CN(C)C(=O)c2ccccc2NC(=O)c2ccccc2)o1 the results were USP1-UAF1 inh inactive, TrxR1 inh 28.2µM and TrxR1 substrate inactive.
`CC(C)(C)n1ncc2c(=O)n(Cc3ccc(F)c(F)c3F)cnc21` gave TrxR1 inh inactive and TrxR1 substrate inactive.
CCCCCCc1ccc(C(=O)CCN(C)C)cc1 was read as TrxR1 inh 10µM, TrxR1 substrate inactive and Coupling enz inactive.
Cc1ccc(/C=C/C(=O)NCc2ccc(S(N)(=O)=O)cc2)o1 was read as USP1-UAF1 inh inactive, TrxR1 inh 16µM, TrxR1 substrate inactive, Coupling enz inactive and GALK inhibitor inactive.
Screening Cc1ccc(S(=O)(=O)N2CCCC2C(=O)OCc2ccco2)cc1 (stereo not given) returned USP1-UAF1 inh inactive, TrxR1 inh 7.94µM, TrxR1 substrate inactive, Coupling enz inactive and GALK inhibitor inactive.
`CCCOc1ccccc1N1C(=O)CC(N(O)c2ccccc2)C1=O` (stereo not given) gave USP1-UAF1 inh inactive, TrxR1 inh inactive, TrxR1 substrate inactive, Coupling enz inactive and GALK inhibitor inactive.
Screening Cc1c(Cl)cccc1N=Cc1ccc([N+](=O)[O-])s1 returned USP1-UAF1 inh 31.6µM, TrxR1 inh inconclusive, TrxR1 substrate inactive, Coupling enz inactive and GALK inhibitor inactive.
Cc1[nH][nH]c(=O)c1C(c1c(C)[nH][nH]c1=O)c1cn(Cc2ccc(Cl)c(Cl)c2)c2ccccc12 was read as USP1-UAF1 inh 28µM, TrxR1 inh inconclusive, TrxR1 substrate 56µM, Coupling enz -49 and GALK inhibitor inactive.
`N#CC1=C(N)Oc2ccccc2C12C(=O)Nc1n[nH]c(-c3ccccc3)c12` (stereo not given) gave USP1-UAF1 inh inactive, TrxR1 inh inactive, TrxR1 substrate inactive, Coupling enz inactive and GALK inhibitor inactive.
Screening Cc1oc(=O)c(NC(=O)c2cccc(Cl)c2)cc1C(=O)c1ccccc1 returned USP1-UAF1 inh inconclusive, TrxR1 inh 35µM, TrxR1 substrate inactive, Coupling enz inactive and GALK inhibitor inactive.
For CN(C)c1ccc(N=Cc2nc(-c3ccccc3)oc2OC(=O)c2ccccc2)cc1 the results were USP1-UAF1 inh inactive, TrxR1 inh inactive, TrxR1 substrate inactive, Coupling enz inactive and GALK inhibitor inactive.
